# NS1 function inh: influenza NS1 inhibition. Potency, µM (highest dose often 46.1 µM). 0.4% of 270,000 active. AID 2326; calls by dose curve; further: actives are rising curves; nearly all actives have a fitted effect of over 50% in size
#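 Growth recovery, yeast-based: influenza A NS1 expressed in S. cerevisiae causes slow growth, and suppressors are detected by OD600. The parent strain without NS1 is used as positive control.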
# HCV inhibitor: HCV inhibition | Huh7.5.1 HCVcc-Cre infection, luciferase reporter, 44 h | Potency, µM (doses to about 41.8 µM), most hits filed as inhibitors | 3.4% of 340,000 active
#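 Infectious HCV cell culture screen: compound-treated cells (1,000/well, pre-plated 4 h) are infected with HCVcc-Cre at roughly 0.5 moi and grown 44 h. Infection is quantified by luciferase signal after 15 min substrate incubation at room temperature.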
# VACV mCherry inh: inhibitors of vaccinia virus infection (mCherry reporter signal) | 0.63% of 310,000 active | Vaccinia virus mCherry reporter infection, fluorescence | Potency, µM (series often up to 36.5 µM), most hits filed as inhibitors | AID 720579; calls by dose curve; tested in A549 cells; further: nearly all actives have a fitted effect of over 35% in size
# VACV Venus inh: inhibitors of vaccinia virus (Venus reporter); 0.46% of 330,000 active; Vaccinia virus Venus reporter expression, fluorescence; Potency, µM (top dose mostly 36.5 µM), hits mostly inhibitors; calls by dose curve; tested in A549 cells; further: nearly all actives have a fitted effect of over 30% in size
# Pf growth 96h: P. falciparum growth inhibition at 96 hours. Potency, µM (doses to about 28.7 µM), usual class: inhibitors. 6.9% of 320,000 active. P. falciparum luciferase reporter growth, 96 h
#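 Erythrocytes infected with luciferase-expressing P. falciparum were dispensed at 2% hematocrit and 0.05% parasitemia (final), then incubated with compounds 96 hours at 37 C in 5% CO2. Luminescence after detection reagent addition reported growth.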
# Pf growth 48h: inhibits P. falciparum growth in the first generation, 48 h | AID 504832 | Potency, µM (doses to about 28.7 µM), usual class: inhibitors | 5.9% of 310,000 active | P. falciparum luciferase growth in erythrocytes, 48 h
#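 Erythrocytes infected with P. falciparum carrying an integrated firefly luciferase reporter (2% hematocrit, 0.1% parasitemia final) were exposed to compounds in RPMI 1640 with 0.5% Albumax at 37 C, 5% CO2. Growth inhibition was scored as reduced luminescence.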
# Hits are given with their value; . = inactive; ? = inconclusive; / = no result given; ! = not confirmed by another sample; [ ] = remark or other dose. Most compounds without a hit are left out; they make up all but 11% or so of the library. Unless noted, the call rests on the fitted dose curve; in most records, active means well fitted inhibition curve with a large enough effect; inconclusive means small, poorly fitted or top-dose-only effect, or another doubt; inactive means no such curve, though single readings can be large or run the other way.
SMILES,NS1 function inh,HCV inhibitor,VACV mCherry inh,VACV Venus inh,Pf growth 96h,Pf growth 48h
Nc1c(Cl)cc(C2=NCCn3nc4cc([N+](=O)[O-])ccc4c32)cc1Cl,/,?,.,.,?,?
CCN1CCCC1CNC(=S)Nc1ccc(C(C)=O)cc1 (configuration not stated),/,.,.,.,.,15µM
CC(C)(CNC(=O)c1cc([N+](=O)[O-])ccc1N1CCC(Cc2ccccc2)CC1)N1CCOCC1,/,?,/,/,?,9.28µM
CN1CC2(Cc3c1ccc1ccccc31)C(=O)OC(C)(C)OC2=O,.,.,3.98µM,6.31µM,.,.
O=C1Cc2ccccc2C(c2ccc(Cl)cc2)N1 (configuration not stated),.,.,.,.,.,?
COC1=Cc2c(ccc3ccc(=O)oc23)OC1(C)C,.,?,/,/,/,7.38µM
Cc1ccc(N(Cc2ccccc2)C(=O)c2cc(S(=O)(=O)N3CCOCC3)ccc2C)cc1,/,.,?,?,?,10µM
Cc1ccc2cc3cc(C(=O)N4CC(C)CC(C)C4)oc3nc2c1 (configuration not stated),.,.,?,?,/,?
COC(=O)c1sccc1NS(=O)(=O)c1ccccc1[N+](=O)[O-],/,.,.,.,.,.
COc1ccc(-c2csc(Nc3ncccn3)n2)cc1C,.,.,/,/,.,.
O=C(Nc1cccc(Cl)c1)N(Cc1nc2ccccc2c(=O)[nH]1)Cc1cccs1,.,.,?,?,?,7.4µM
COc1ccc(CCNC(=O)CCCn2c(=O)c3cccn3c3cccnc32)c(OC)c1OC,.,?,/,/,13µM,?
O=C(Nc1ccc(F)cc1F)c1c(C(F)(F)F)ccnc1Oc1cccc(C(F)(F)F)c1,.,.,.[7.34 µM],.[7.34 µM],10.4µM,14.7µM
CCN(CC)c1ccc(S(=O)(=O)N2CCOCC2)cc1NC(=O)CSC(=S)N1CCCC1,.,?,.,.,10µM,?
CCOc1ccccc1-c1nc(-c2cc3ccc(C)cc3[nH]c2=O)no1,.,?,/,/,.,9.3µM
CCc1ccc(CN(C)Cc2nc(Cc3cccc(C(F)(F)F)c3)no2)nc1,.,.,.,.,.,?
CCOC(=O)N1CCN(C(=O)Nc2ccc(Cl)cc2)CC1,.,.,.,.,.,.
CC1CCN(C(=O)C2CCN(S(=O)(=O)c3cccc4cccnc34)CC2)CC1,.,.,.,.,.,.
CC(C)C[C@@H]1NC(=O)[C@H](CCCN)NC(=O)[C@H](C(C)C)NC(=O)[C@@H]2CCCN2C(=O)[C@@H](Cc2ccccc2)NC(=O)[C@H](CC(C)C)NC(=O)[C@H](CCCN)NC(=O)[C@H](C(C)C)NC(=O)[C@@H]2CCCN2C(=O)[C@@H](Cc2ccccc2)NC1=O,/,/,4.5µM,?,/,/
Cc1ccc(-c2cc(-c3ccccc3O)nc(N/N=C/c3cccnc3)n2)cc1,.,0.56µM,.,.,0.029µM,?
Cc1ccccc1-c1cc(C(=O)N/N=C/c2cccnc2)c2ccccc2n1,.,.,.,.,.,10µM
c1ccc(-c2c[n+]3c(n2-c2ccccc2)CCC3)cc1,.,?,/,/,?,0.83µM
CCN(CC)CCCN=C1N[C@@H](c2ccccc2)C(C(=O)OC)=C(C)N1CC,.,.,.,.,1.69µM!,?
CC12CCC(=O)N1C(C(=O)Nc1cc(C(F)(F)F)ccc1N1CCOCC1)CS2 (configuration not stated),/,8.91µM,.,.,?,?
CC(=O)c1cn(CC(=O)Nc2ccccc2Cl)c2ccccc12,.,11.2µM,/,/,.,.
SMILES,NS1 function inh,HCV inhibitor,VACV mCherry inh,VACV Venus inh,Pf growth 96h,Pf growth 48h
COc1ccc(C(=O)N=C2SC3CS(=O)(=O)CC3N2c2ccc(N(C)C)cc2)cc1OC (configuration not stated),.,.,/,/,9.28µM,.
Cn1cc(C(=O)NC2CCCCCCC2)c(=O)c2cc(S(=O)(=O)N3CCCC3)ccc21,.,.,/,/,8.28µM,?
COc1ccc(N2CSC3=C(C#N)C(c4cc(OC)ccc4OC)CC(=O)N3C2)c(OC)c1 (configuration not stated),.,?,.,.,13µM,/
CCC(=NNC(=O)c1ccc2c(c1)nc(C)n2CC)c1cc(F)ccc1O,/,?,10µM,?,/,/
COc1ccc(NC(=O)c2n[nH]c(=O)c3ccccc23)cc1S(=O)(=O)N1CCCCC1,.,11µM,?,.,?,?
COC(=O)Cn1c(=NC(=O)c2ccc(S(=O)(=O)N3CCc4ccccc4C3)cc2)sc2cc(OC)ccc21,.,.,.,.,?,?
CCOCCCNC(=O)c1cn(CC)c2ccc(S(=O)(=O)N3CCOCC3)cc2c1=O,.,.,.,.,10.4µM,.
O=C(c1ccccc1)c1sc(N2CCCCCC2)nc1-c1ccccc1,.,?,/,?,?,?
CCNc1nc(SCc2ccccc2)nc(N2CCOCC2)n1,.,5.6µM,/,.,.[5.75 µM],.
Cc1cnc(C(=O)Nc2ccccc2-n2cccc2)cn1,.,.,.,.,11.7µM,.
O=C(Nc1nc(-c2ccccc2)cs1)C1CCCN(S(=O)(=O)c2cccc([N+](=O)[O-])c2)C1 (configuration not stated),.,.,/,/,?,/
CCCCN(C(=O)CSCC(=O)Nc1cccc(C)c1)c1c(N)n(CCCC)c(=O)[nH]c1=O,/,.,.,.,?,.
Cc1ccc(S(=O)(=O)Nc2nc3ccc(S(C)(=O)=O)cc3s2)cc1,.,.,.,.,12µM,.
COc1ccccc1NS(=O)(=O)c1cc(NC(=O)c2cnccn2)ccc1N1CCOCC1,.,.,/,/,?,12µM
C=CCNC(=O)C1CC1(c1cccc(C)c1)c1cccc(C)c1 (configuration not stated),/,.,.,.,/,/
N#Cc1cc2c([nH]c1=S)CCCCCC2,.,.,.,.,.,.
O=C(c1ccccc1)C(CCc1ccccn1)CCc1ccccn1,/,.,.,.,/,/
CCN1CCN(C(=O)c2ccc3c(c2)N(Cc2cccc(Cl)c2)C(=O)c2ccccc2S3=O)CC1 (configuration not stated),/,/,.,.,/,/
